# Source: PubChem (The Scripps Research Institute Molecular Screening Center)
# In the library only some 1.8% were active in any assay of this set; here they are far more common.
# PME-1 Maybr inh – inhibitors of human PME-1 in Maybridge library; 0.5% of 16,000 active; inhibition, % at 9 µM; recombinant PME-1, FP-Rh probe fluorescence polarization; AID 2291; Q9Y570; in the data active means inhibition above about 30%
# luminol inh ctr – quenches luminol chemiluminescence in Nox1 counter-screen; inhibition, % at 6.7 µM; AID 1823; HRP/luminol/H2O2 chemiluminescence counterscreen; 0.4% of 16,000 active; further: reference of the scale not given here
# Nox1 inh – human Nox1 inhibition. inhibition, % at 6.7 µM. 0.81% of 16,000 active. Q9Y5S8. HT29 cells, luminol chemiluminescence ROS
# Target sequence (Q9Y5S8 whole entry, looked up): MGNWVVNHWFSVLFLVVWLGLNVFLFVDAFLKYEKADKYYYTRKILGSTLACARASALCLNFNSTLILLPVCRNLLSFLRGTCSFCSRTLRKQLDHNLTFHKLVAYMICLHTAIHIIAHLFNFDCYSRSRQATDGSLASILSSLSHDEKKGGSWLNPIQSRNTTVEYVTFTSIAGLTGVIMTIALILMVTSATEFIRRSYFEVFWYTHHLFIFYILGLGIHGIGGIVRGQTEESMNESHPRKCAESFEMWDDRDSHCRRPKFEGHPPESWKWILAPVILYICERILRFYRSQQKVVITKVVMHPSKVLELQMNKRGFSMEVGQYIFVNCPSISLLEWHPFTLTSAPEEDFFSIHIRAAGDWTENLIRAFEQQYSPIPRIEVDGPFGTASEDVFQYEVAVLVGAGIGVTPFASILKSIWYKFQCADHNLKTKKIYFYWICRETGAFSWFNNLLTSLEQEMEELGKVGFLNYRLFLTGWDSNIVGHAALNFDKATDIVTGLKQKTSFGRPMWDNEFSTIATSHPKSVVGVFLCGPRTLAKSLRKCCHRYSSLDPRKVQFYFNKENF
# NOTCH agonist – NOTCH pathway agonism; activation, % at 2.5 µM; NOTCH signaling luciferase reporter cells, luminescence; 0.4% of 15,000 active; in the data active means activation above about 2.2%
# Active calls of the source: *; nt = no result given. Unless noted, no stated cut-off is given here; in the data, active means inhibition above about 75%; inactive means the rest.
SMILES,PME-1 Maybr inh,luminol inh ctr,Nox1 inh,NOTCH agonist
N#Cc1c(N)sc2c1CCc1ccccc1-2,15.1,0.5,103.4*,1.2
O=C1C=CC(=O)N1c1cc(C(F)(F)F)ccc1Cl,0.5,-5.7,12.3,0.0
Oc1c(Cl)cc(Cl)cc1C1Nc2cc(Cl)c(C(F)(F)F)cc2N1 (stereo not drawn),-52.2,-0.6,16.2,-1.1
COc1ccc(-n2c(-c3cccs3)n[nH]c2=S)cc1,-1.3,98.0*,11.6,-0.1
c1ccc2c(c1)NC(c1ccc3c(c1)OCO3)O2 (stereo not drawn),-4.3,7.9,79.7*,-0.1
CCn1c(-c2cccs2)n[nH]c1=S,-2.9,100.3*,47.4,-0.2
O=C1CNC(=S)N1Cc1ccccc1Cl,-1.3,23.9,-41.8,2.5*
Cc1cc(C)c2c(=O)[nH]sc2n1,-2.6,-2.9,-21.1,2.8*
CCc1nc2c([nH]1)c(=O)n(C)c(=O)n2C,1.1,-3.1,-20.5,-0.5
COc1cccc(Cc2n[nH]c(=S)n2-c2ccc(Cl)cc2)c1,4.4,99.0*,22.7,-0.4
Cn1ncc(C(=O)NC(=O)Nc2ccc(F)cc2)c1[N+](=O)[O-],-1.7,-5.8,77.7*,-1.5
COc1cccc(Cc2n[nH]c(=S)n2Cc2ccco2)c1,7.8,99.3*,-10.4,-0.3
Cc1noc(C)c1C(=O)NNc1cc(Cl)ccc1Cl,-1.3,11.8,46.6,-0.4
COc1cc(C(=O)Oc2c(Cl)cc(Cl)cc2/C=N/NC(N)=S)cc(OC)c1OC,33.7*,2.1,-47.7,-0.7
COc1ccccc1NC(N)=S,-5.6,0.7,-50.0,4.8*
O=C(/C=C/Nc1cc(C(F)(F)F)cc(C(F)(F)F)c1)c1ccc(F)cc1,-10.7,1.2,-93.2,-0.2
O=C1c2ccc3ccccc3c2-c2cccc3cccc1c23,39.8*,1.0,-21.7,-0.2
CC(C)(C)c1ccc(/C(N)=N/C(=O)N2CCOCC2)cc1,-6.3,6.7,-80.2,-0.7
Cc1ccc(S(=O)(=O)NC(=O)Nc2ccc(N(C)C)cc2)cc1,40.6*,-22.8,65.4,0.8
CCC(CO)Nc1nc2c([nH]1)c(=O)n(C)c(=O)n2C (stereo not drawn),0.5,-6.6,93.7*,-0.1
Nc1nc2ccccc2c(=O)[nH]1,0.8,-0.1,0.8,0.2
CCOC(=O)NNC(=S)Nc1ccccc1N1CCOCC1,4.5,97.9*,-15.8,1.3
Cn1c(CSCC(=O)Nc2ccccc2)nnc1SCC(=O)Nc1ccccc1,-2.9,2.0,-30.8,-0.1
CS(=O)(=O)c1cc(C(F)(F)F)cc(S(C)(=O)=O)c1S(C)(=O)=O,0.0,1.2,-45.9,-0.6
O=C(O)CSCC(=O)NCc1csc2ccccc12,-0.5,-0.9,-26.1,-0.7
SMILES,PME-1 Maybr inh,luminol inh ctr,Nox1 inh,NOTCH agonist
Nc1nc2[nH]c(=S)[nH]c2c(=O)[nH]1,3.8,9.9,92.5*,-0.7
CS(=O)(=O)/C(C#N)=C/c1cccn1S(=O)(=O)c1ccccc1,31.2*,-3.2,-7.4,-0.3
CCC(=O)Nc1cnc(OC)c(C(F)(F)F)c1,-8.9,-3.4,23.7,-0.1
COc1ccc(OC)c(S(=O)(=O)Nc2ccc3oc(=O)c(NC(C)=O)cc3c2)c1,-1.0,3.5,-16.9,1.1
COc1ccc(OC)c(Nc2ncnc(N)n2)c1,5.6,-3.6,14.6,-0.3
CCOc1cc(N2CCOCC2)c(OCC)cc1NS(=O)(=O)c1ccccc1,17.2,15.4,102.7*,-0.4
Cc1cc(S(=O)(=O)Oc2ccccc2Oc2ccc(C(F)(F)F)cc2[N+](=O)[O-])cc(C)c1F,3.5,-0.8,-39.3,-0.4
Cc1nn(C)c(C(=O)Nc2cc(C(F)(F)F)cc(C(F)(F)F)c2)c1[N+](=O)[O-],3.1,-2.1,12.3,0.8
CCOC(=O)c1nsc(/C(C)=N/Nc2ccccc2)c1N,6.7,-0.2,97.8*,-0.1
O=C(NC(=O)c1ccc([N+](=O)[O-])o1)Nc1ccc(F)cc1F,2.0,-2.4,-13.6,0.8
O=C1CNC(=S)N1Cc1ccccn1,5.3,20.6,-22.9,0.2
CN(C)n1cccc1/C=C(\C#N)S(C)(=O)=O,-0.5,1.6,4.8,-0.2
CCOC(=O)c1sc(Nc2ccccc2)c(-c2nc3ccccc3[nH]2)c1N,30.9*,-2.8,18.4,-0.6
COC(=O)c1cccc(NC(=O)NC(=O)c2ccco2)c1,-2.4,0.2,-7.7,-0.5
O=C(C1=NNCC1c1ccc2c(c1)OCO2)c1ccc2ccccc2c1 (stereo not drawn),4.8,-1.6,-5.1,-0.2
COc1ccccc1N=C(N)SCc1ccccc1,7.6,-12.4,9.6,-0.1
Cc1cc(C(=O)NNc2cc(Cl)ccc2Cl)no1,11.0,9.9,81.0*,-0.6
O=C1Nc2ccccc2/C1=C\c1cccc2ccccc12,3.4,-0.8,-27.1,0.2
COc1ccc(C2C3CCc4ccccc4C3=NN2C(C)=O)cc1 (stereo not drawn),0.6,-0.8,-53.0,0.5
O=C(NNc1c([N+](=O)[O-])cc(C(F)(F)F)cc1[N+](=O)[O-])c1ccco1,1.7,-0.3,89.4*,-0.9
CCC(=O)Nc1ccc2c(c1)N(CC)C(C)(C)CC2C (stereo not drawn),5.1,-17.2,93.4*,-0.7
O=S(=O)(Nc1ccccc1N1CCOCC1)c1ccccc1,5.3,42.8,20.0,nt
CSC1=NS(=O)(=O)c2c(C)nn(C)c2S1,6.4,21.2,88.9*,0.1
CCN(CC)c1ccc(NC(=O)C2CCCCC2)c(N(CC)CC)n1,1.9,5.3,75.0*,-0.1
NCCNc1c([N+](=O)[O-])cc(C(F)(F)F)cc1[N+](=O)[O-],3.1,1.8,-43.9,-0.2
SMILES,PME-1 Maybr inh,luminol inh ctr,Nox1 inh,NOTCH agonist
O=c1cc(Nc2ccc(OC(F)(F)F)cc2)c2ccccc2o1,54.5*,-8.8,3.2,-0.8
CCN(CC)c1ccc(N=C2C=CC(=O)c3ccccc32)c(C)c1,9.8,-49.0,99.1*,-1.0
Cn1nc(-c2ccccc2)c(O)c(N=Nc2ccccc2)c1=O,5.1,-2.8,97.0*,-0.4
Cc1ccc(NCN2C(=O)c3ccc([N+](=O)[O-])cc3C2=O)cc1,7.1,-45.7,76.8*,0.3
O=C(c1ccc(OC(F)(F)F)cc1)c1cc2cc([N+](=O)[O-])ccc2o1,5.4,-6.5,26.9,-0.1
OC(CN1CCN(Cc2c(F)cccc2Cl)CC1)Cn1ccc2ccccc21 (stereo not drawn),6.2,-7.3,15.8,2.7*
COc1cc(C(=O)Oc2ccc(Cl)cc2Cl)cc(OC)c1OC,-0.4,-8.8,-2.9,-0.3
Cc1nnsc1C(=O)NNc1cc(Cl)ccc1Cl,5.3,25.4,76.4*,-0.4
c1cncc(-c2n[nH]c(-c3ccncc3)n2)c1,-6.4,2.7,-76.5,-0.5
O=C1CSc2ccc(C(F)(F)F)cc2N1Cc1c(Cl)cccc1Cl,36.6*,-2.5,13.9,0.7
Cc1cc(C#N)c2c(c1)-c1ccccc1CC2,-1.4,-1.6,-22.1,0.5
O=S(=O)(c1ccc(Cl)s1)N1CCN(C(c2ccccc2)c2ccccc2)CC1,-7.0,2.5,-63.2,6.4*
Cc1cccc2c(O)c(N=Nc3ccccc3)c(=O)oc12,19.1,-2.7,-30.1,0.3
c1cncc(-c2csc(-c3cccnc3)n2)c1,33.8*,-3.2,-44.6,-0.2
FC(F)(F)Oc1ccc(OCc2n[nH]c(=S)n2-c2ccc(Cl)cc2)cc1,-3.5,7.0,-82.5,nt
CSC(=N)n1nc(SC)nc1N,-0.3,-1.0,-39.5,2.8*
CCOC(=O)c1sc2nc(C)c(N=Nc3ccccc3)c(C)c2c1N,6.0,0.8,9.4,-0.2
